Reference: PubChem BioAssay AID504727 (Broad Institute, 2011)
Calls of active or inactive are those of the source.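 How the source made its calls: active means fitted half-maximal concentration AC50 at or below ten times the highest valid tested dose, with signal falling as DNA is displaced (actives reach about 34 µM in these data); inconclusive means flat fit at moderate signal loss, or poor fit quality; inactive means the rest, including signal rising instead of falling.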

Assay: acridine orange-DNA binding displacement – biochemical, fluorescence polarization, cherry-picked samples, set 2, artefact control for KSHV LANA DNA-binding inhibitor project, dose response (AID 504727)
Conditions: series mostly up to 35 µM

AC50, inactive:
O=c1nc(N2CCOCC2)ccn1-c1nc(-c2ccccc2)sc1-c1ccccc1
O=C(O)c1cc(N2C(=O)C=CC2=O)cc(N2C(=O)C=CC2=O)c1
CC(C)Cc1nc(SCC(=O)Nc2nnc(CC(C)C)s2)n[nH]1
Cc1cccc(Nc2nc(N)c([N+](=O)[O-])c(NCc3ccccc3)n2)c1
CCOC(=O)C1(Cc2cccc(F)c2)CCN(Cc2c(C)nn(CC)c2C)CC1
COc1ccc(-c2csc(NC(=O)CSc3nc(C)nc4sc(C(=O)O)c(C)c34)n2)cc1
O=C(O)c1ccccc1NS(=O)(=O)c1ccc(N/N=C/c2ccc(O)c(O)c2)c([N+](=O)[O-])c1
CCOC(=O)C1Nc2ccccc2C2C(O)C(O)CC12 (stereo not drawn)
COc1ccccc1CNC(=O)C(=O)NCC1CCCN1S(=O)(=O)c1cccs1 (stereo not drawn)
Cc1cccc(N2C(=O)c3cccc4c(N(C)CCO)ccc(c34)C2=O)c1
CC1=[N+](C)N(c2ccccc2)C(=O)C1N=C/C=C/c1ccccc1 (stereo not drawn)
COc1ccc(C(=O)N/N=C/c2ccc(OC)c(COc3ccccc3)c2)cc1
CCc1ccc(N2CC(C(=O)OCC(=O)N(CC)c3c(N)n(Cc4ccccc4)c(=O)[nH]c3=O)CC2=O)cc1 (stereo not drawn)
O=C1CCCC(O)=C1N=Nc1ccc(C(=O)O)cc1
O=C(O)CN1C(=O)/C(=C\c2cc(Br)ccc2OCc2ccc([N+](=O)[O-])cc2)SC1=S
Cc1c(C)n(CCC(=O)O)c2ccccc12
O=C(C1CCCO1)N1CCN(c2ncccn2)CC1 (stereo not drawn)
CN(C)c1ccc(/C=C/C(=O)c2ccc(O)cc2)cc1[N+](=O)[O-]
CCSc1nnc(Cc2cc(=O)[nH]c(=O)[nH]2)n1-c1ccc(F)cc1
COc1ccc(-c2cnc3n2CCCCC3)cc1
Cc1nn(CC(=O)c2ccc(Br)s2)c(C)c1[N+](=O)[O-]
C/C(=N/NC(=O)c1cc(O)c(O)c(O)c1)c1ccc([N+](=O)[O-])cc1
COc1ccc(CC(=O)O/N=C(\N)c2ccc(OC)cc2)cc1
O=C(CCN1C(=O)/C(=C\c2ccco2)SC1=S)Nc1ccc(C(=O)O)c(O)c1
S=c1c2c(nc3nc[nH]n13)CCC2
CCCN(CCC)C(=O)C1c2ccccc2Oc2ccccc21
Cc1ccc(S(=O)(=O)/N=C/c2ccc(N(C)C)cc2)cc1
O=C(O)c1ccc(-n2cccc2/C=C2/NC(=O)N(c3cccc(Cl)c3)C2=O)cc1
CCn1c(CN2CCCCC2)nc2cc(S(=O)(=O)N3CCCCC3)ccc21
CSc1n[nH]c(=O)n1-c1cccc(Cl)c1
CCN(C(=O)COC(=O)c1nc2nc(C)cc(C)n2n1)C1CCCCC1
O=C1CCCC2=C1C(c1ccc(O)c(O)c1)Nc1ccc3ncccc3c12 (stereo not drawn)
COc1ccc(/C=C/C(=O)NC(=S)Nc2ccc(S(N)(=O)=O)cc2)cc1
O=C(/C=C\c1ccccc1)Oc1cccc2cccnc12

AC50, active:
COc1ccc2nc3ccccc3[n+]([O-])c2c1 26 µM
Cc1n[nH]c(C)c1N1C(=O)c2cccc3c(N4CCCCCC4)ccc(c23)C1=O 33.6 µM
O=C1c2cccc3c(O)ccc(c23)C(=O)N1c1ccc(Cl)cc1 2.95 µM
O=C(OCCN1C(=O)c2cccc3c(N4CCOCC4)ccc(c23)C1=O)c1ccc(Cl)cc1Cl 5.25 µM
